Drawing on PubChem BioAssay AID651821 (The Scripps Research Institute Molecular Screening Center, 2012), this text covers inhibition for 84 compounds.

Each structure is given as a SMILES string. Hit rate of the full screen: of about 370,000 compounds, about 4,700 (1.3%) were called active. What follows is part of a selection rich in actives, with near analogues and random picks from the rest. A number with no mark means an inactive call.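 How the source made its calls: active means inhibition above the plate cutoff, the mean of all test compounds on that plate plus 3 SD (cut at about 35% in these data); inactive means the rest.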

The assay is described as follows: small molecules binding CAG repeat RNA – biochemical, fluorescence, primary screen (AID 651821).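 Further: 0% = DMSO alone and 100% = 100 µM mitoxantrone as full dye displacement; higher means more dye released from RNA so lower well fluorescence.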 As to conditions: r(CAG) RNA repeat, TO-PRO-1 dye displacement fluorescence; at 3 µM; stronger effect = higher value.
Take `Nc1ncnc2c1ncn2[C@@H]1O[C@H](C(=O)N[C@@H](CCc2ccccc2)C(=O)NCC(=O)N2CCOCC2)[C@@H](O)[C@H]1O`: the inhibition was 4.42%.

For the compound `Cc1ccc(C)c(Cn2nnc3c(=O)[nH]c(C(=O)Nc4ccc(F)cc4)nc32)c1`, the inhibition is 60.2% (active).

With `COc1ccc(Br)c2c1C(=O)CC2`, the inhibition was -1.62%.

For `COCc1c(C(=O)N/N=C(\C)c2ccncc2)nnn1-c1nonc1N`, the inhibition was -1.16%.

With `Cc1c(CCC(=O)N[C@@H](CC(C)C)C(=O)O)c(=O)oc2c(C)c3oc4c(c3cc12)CCCC4`, the inhibition was 38.4% (active).

Take `C/C(Cc1ccccc1)=N\NC(=O)CNC(=O)c1cccc(Br)c1`: the inhibition was 1.32%.

For the compound `Cc1cccc(N=Nc2c(O)[nH]c3ccc(F)cc23)c1`, the inhibition was 17.5%.

With `CNS(=O)(=O)c1ccc(NC(=O)C2CC(=O)N(c3ccc(Cl)cc3)C2)cc1` (centres undefined), the inhibition was 6.47%.

Take `CN(Cc1ccccc1)S(=O)(=O)c1nnc(NC(=O)c2ccccc2F)s1`: the inhibition is 54.3% (active).

For the compound `CC(CC(=O)N1CCN(c2ccccc2)CC1)S(=O)(=O)c1ccc2c(c1)NC(=O)CS2` (centres undefined), the inhibition was -1.08%.

Take `CC1=CC2=NC(=O)/C(=C/c3coc4ccccc4c3=O)C(=N)N2O1`: the inhibition is -66.6%.

Take `Cc1oc2c(F)c(F)c(F)c(F)c2c1S(=O)(=O)Nc1cccc(C(F)(F)F)c1`: the inhibition was 53.7% (active).

With `Cc1cc(=O)oc2c3c(cc(OCC(=O)N[C@H](C(=O)O)c4ccccc4)c12)OC(C)(C)CC3`, the inhibition is 33.1%.

`O=C(N/N=C/c1cc([N+](=O)[O-])ccc1O)/C(=C\c1cccs1)NC(=O)c1ccccc1`: the inhibition was 32.3%.

Turning to `CCCCC[C@@H]1C=C(C(=O)O)[C@H](c2ccc(C#N)cc2)N1S(=O)(=O)c1ccc(C)cc1`, the inhibition was 62.3% (active).

`COc1ccc(C(=O)CSc2nnc(-c3cnccn3)n2-c2ccc(C)cc2)cc1`: the inhibition was 4.26%.

Turning to `CN(C(=O)CSc1nnc(Nc2ccccc2)s1)C1CCS(=O)(=O)C1` (centres undefined), the inhibition is 0.39%.

As to `CN1CCCc2nc(-c3ccccc3)ccc21`, the inhibition is 1.01%.

In the case of `O=C(NCc1ccccc1)[C@@H]1CCCN1C(=O)[C@H]1CCCN1C(=O)c1cccc(Cl)c1`, the inhibition was -1.13%.

Consider `CN(C)S(=O)(=O)c1cccc(-c2nn(-c3ccccc3)cc2/C=C2\SC(=S)N(CC(=O)O)C2=O)c1`, for which the inhibition was 63.9% (active).

In the case of `Cc1nnc(SCC(=O)Nc2ccc(S(=O)(=O)Nc3ccc(Cl)nn3)cc2)s1`, the inhibition was 16.9%.

Consider `Cc1ccc(CSCC(N)C(=O)O)cc1` (centres undefined), for which the inhibition was 5.4%.

In the case of `O=C(CCn1nnc2ccccc2c1=O)N[C@@H](Cc1c[nH]c2ccccc12)C(=O)O`, the inhibition is 2.19%.

Regarding `COc1ccc(N2CCN(CCNS(=O)(=O)c3ccc(C(C)(C)C)cc3)CC2)cc1`, the inhibition is -0.11%.

As to `COC(=O)c1cc2c(c3c4ccccc4n(S(=O)(=O)c4cccc(C)c4)c13)C(=O)N(Cc1ccccc1)C2`, the inhibition is 15.1%.

In the case of `C=CCN1C(=O)[C@@H](CC(=O)NCCCOCCCC)[C@]2(C(=O)OCC)CCCCC/C=C/12`, the inhibition was 0.69%.

`O=C(CSc1nnc(-c2ccccn2)n1-c1ccccc1)Nc1ccc2cn[nH]c2c1`: the inhibition is 3.05%.

With `NC(c1ccccc1)c1csc(NC(=O)Nc2cccc(C(F)(F)F)c2)n1` (centres undefined), the inhibition is 42.2% (active).

For `CCSc1nnc(SCC(=O)NNC(=O)c2ccccc2F)s1`, the inhibition was 1.18%.

Consider `COc1ccc(OC)c(S(=O)(=O)Nc2ccccc2F)c1`, for which the inhibition is -3.01%.

With `CCOC(=O)C1=C(O)/C(=C/c2cc(C)n(-c3ccccc3)c2C)N=C1C`, the inhibition is 8.38%.

Take `CN(CCc1ccccc1)C(=O)Cn1nc(-c2ccccc2)ccc1=O`: the inhibition is -2.33%.

For the compound `COc1ccc(-c2nc3ccc(Br)cn3c2Cc2ccc(C)cc2)cc1OC`, the inhibition was 40.1% (active).

Turning to `CCc1nnc(NS(=O)(=O)c2ccc(NC(=S)NC(=O)/C=C/c3cccs3)cc2)s1`, the inhibition was 83.9% (active).

Take `CCCc1nc2c([nH]1)C(c1cccnc1)C(C#N)=C(N)O2` (centres undefined): the inhibition was 0.75%.

For the compound `COc1ccc(COC(=O)NC(C(=O)O)c2ccccc2)cc1` (centres undefined), the inhibition was 41.2% (active).

In the case of `Cc1cc2c(nc1C)CCCN2C`, the inhibition was -0.74%.

Regarding `CCOc1ccccc1Nc1nnc(SCc2ccc(C(=O)OC)o2)s1`, the inhibition was 0.96%.

On to `CC(Oc1ccccc1[N+](=O)[O-])C(=O)N/N=C/c1ccoc1` (centres undefined), for which the inhibition is 6.95%.

Consider `Cc1ccc(C(=O)O)cc1-c1ccc(/C=C2\SC(=O)N(CC(=O)Nc3ccc4c(c3)OCO4)C2=O)o1`, for which the inhibition was 56% (active).

Take `CC(=O)c1ccc(NC(=O)C2CC(=O)Nc3nc4ccccc4n32)cc1` (centres undefined): the inhibition is 2.8%.

`CCOc1ccccc1-n1c(SCC(=O)N2CCCC2)nnc1-c1ccoc1C`: the inhibition was -6.11%.

For `CCc1nnc(NS(=O)(=O)c2ccc(NC(=S)NC(=O)c3cccs3)cc2)s1`, the inhibition is 59% (active).

With `CCOC(=O)[C@@]12CCC3=C1N(CCC3)C(=O)[C@H](CC(=O)N1CCN(C(=O)c3ccco3)CC1)C2`, the inhibition was 4.55%.

Consider `CC(C(=O)Nc1ccc(O)c(C(=O)O)c1)N1C(=O)/C(=C/c2cccs2)SC1=S` (centres undefined), for which the inhibition was 87.5% (active).

Consider `Cc1cccc(C)c1NC(=O)C(c1ccc(C(F)(F)F)cc1)n1c(=O)c(-c2ccco2)nc2ccccc21` (centres undefined), for which the inhibition is 34.8% (active).

In the case of `Oc1ccc(-c2[nH]ncc2-c2nc3ccccc3s2)c(O)c1`, the inhibition is 34.9% (active).

On to `N#Cc1ccc(OCCCN2CCC(C(O)(c3ccccc3)c3ccccc3)CC2)c(F)c1`, for which the inhibition was -1.54%.

For the compound `Clc1ccc(-n2c(SC/C=C/c3ccccc3)nnc2-c2ccco2)cc1`, the inhibition is 2.56%.

Take `CC1CCN(S(=O)(=O)c2nnc(NC(=O)COc3ccccc3F)s2)CC1`: the inhibition is 8.39%.

With `O=C(c1cnn(-c2ccc(Cl)cc2)c1)c1ccccc1O`, the inhibition was 2.23%.

Consider `CCOC(=O)[C@]12CCCCC/C=C\1N(Cc1ccc(OC)cc1)C(=O)[C@H]2CC(=O)N1CCOCC1`, for which the inhibition is 4.38%.

Regarding `O=C1C=C(c2ccc(Cl)cc2)C(=O)N1Nc1ccccc1`, the inhibition is 8.98%.

Turning to `CCOC(=O)c1c(-c2ccc(C)cc2C)csc1NC(=O)CSc1nnnn1C`, the inhibition was 1.95%.

Turning to `Cc1noc(C)c1NC(=O)Nc1ccc2c(c1)C(=O)N([C@H](C)CO)C[C@H](C)[C@H](CN(C)Cc1ccncc1)OCCCC[C@@H](C)O2`, the inhibition was 6.45%.

For `CCOC(=O)/C=C/c1ccccc1O`, the inhibition is 0.7%.

`CC(C)C[C@H](NC(=O)CC1CCCC1)C(=O)N1CCC[C@H]1C(=O)NCc1ccccc1`: the inhibition is -2.39%.

As for `O=C(NC(Cc1c[nH]c2ccccc12)C(=O)O)/C(=C/c1ccco1)NC(=O)c1ccccc1` (centres undefined), the inhibition was 20.3%.

On to `CC(=O)N1C[C@@H](CO)[C@@H](N(C)C(=O)C(C)(C)C)C[C@H]1c1ccccc1Br`, for which the inhibition is -1.82%.

For `Cc1ccc(Cn2cc(COC(=O)N(C)Cc3ccccc3)nn2)cc1`, the inhibition was 0.63%.

Turning to `CCOC(=O)C1C(C)C(C(C)(C)C)N(S(=O)(=O)c2ccc(C)cc2)C1c1ccccc1` (centres undefined), the inhibition was 1.44%.

For the compound `O=S(=O)(NCCc1ccc(Cl)cc1)c1cccs1`, the inhibition was -4.34%.

Turning to `COC(=O)c1ccc(NC(=O)c2ccccc2NS(=O)(=O)c2ccccc2)cc1`, the inhibition is 74.1% (active).

As to `O=C(CCl)NC1CCCCN(Cc2cccc(C(F)(F)F)c2)C1=O` (centres undefined), the inhibition was 1.48%.

Regarding `CCC(C(=O)Nc1c(C)cccc1C)n1c(-c2cc(C)cs2)nc2ccccc21` (centres undefined), the inhibition was 2.46%.

Take `Cc1cccc(NS(=O)(=O)c2ccc(C)c(C(=O)NCC(c3ccccc3)N(C)C)c2)c1` (centres undefined): the inhibition was -4.14%.

Regarding `CC(C)CNC(=O)OCc1cn(Cc2ccc(F)cc2)nn1`, the inhibition is 0.38%.

For `COc1ccccc1CCNC(=O)C1CCN(c2nc(C)cc(C)n2)CC1`, the inhibition was -2.28%.

`CCOc1ccc2ccccc2c1/C=N/NC(=O)c1c(C)cc(C)[nH]c1=O`: the inhibition is 0.65%.

As for `COc1ccc(C(C(=O)Nc2c(C)cccc2C)N2CCN(c3ccc(C)cc3)CC2)cc1` (centres undefined), the inhibition was 1.38%.

As to `O=C(CC(O)(C(F)(F)F)C(F)(F)F)Nc1ccc(Cl)c(Cl)c1`, the inhibition is 4.89%.

For the compound `CCOC(=O)C(=O)N(Cc1ccccc1)c1ccccc1C(=O)Nc1cc(OC)ccc1OC`, the inhibition is -0.13%.

For `Cc1ccccc1-n1c(SCC(=O)Nc2cccc3ccccc23)nc(O)cc1=O`, the inhibition was 42.6% (active).

In the case of `COc1ccc(-n2c(SCC(=O)Nc3ccc4c(c3)OCCO4)nnc2-c2ccc(Cl)cc2)cc1`, the inhibition is 6.74%.

Regarding `COc1ccccc1C(=O)NCCC(=O)NN1C(=O)NC2(CCCCC2)C1=O`, the inhibition is -4.93%.

As for `Cc1ccc(SC(CC(=O)c2ccc(C(C)(C)C)cc2)C(=O)O)cc1` (centres undefined), the inhibition is 42.9% (active).

`COc1cccc(CSc2nnc(-c3cccnc3)n2Cc2ccccc2)c1`: the inhibition is 3.2%.

As to `CC[C@H](NC(=O)[C@H](Cc1ccccc1)NC(=O)[C@H]1O[C@@H](n2cnc3c(=O)[nH]c(N)nc32)[C@H](O)[C@@H]1O)c1ccccc1`, the inhibition is 14.3%.

As to `COc1ccc(C2=CN(Cc3ccccc3)C(c3ccc(OC)cc3)CC2=O)cc1` (centres undefined), the inhibition was 2.54%.

On to `O=C1/C(=C/c2cccs2)SC(=S)N1C1CCS(=O)(=O)C1` (centres undefined), for which the inhibition was -0.31%.

For `COc1ccc(CC(N)c2csc(NC(=O)Nc3ccc(C(C)C)cc3)n2)cc1` (centres undefined), the inhibition was 30.9%.

On to `O=C(c1ccncc1)N1CC[C@H]2[C@H](CCCN2Cc2ccc(F)cc2)C1`, for which the inhibition was -0.17%.

In the case of `CN(C)S(=O)(=O)c1cccc(C(=O)N/N=C\c2ccco2)c1`, the inhibition is 3.29%.

Regarding `Cc1ccc(Cc2nnc(SCC(=O)Nc3ccc(C)cc3C)[nH]c2=O)cc1`, the inhibition was 10.1%.
